Source: PubChem
NADH coupling: inhibition of NAD/NADH coupling enzymes, library profiling; coupled PK/LDH NADH assays, four targets; IC50, µM (series often up to 10 µM), for the others: at the highest dose inhibition; 0.02% of 65,000 active; AID 774;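 active means single-dose screening hits from any of four coupled enzyme assays that gave an IC50 when retested across doses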;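 further: the DPM-DC format reads NADH fluorescence rather than 340 nm absorbance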
MK inhibit: blocks S. pneumoniae mevalonate kinase; purified MK, PK/LDH-coupled NADH absorbance 340 nm; inhibition, % at 10 µM; 0.48% of 65,000 active;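 active means ranked among the strongest by inhibition in the single 10 µM screen, a fixed top-ranked set picked for dose follow-up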
Spn DPM-DC inh: blocks S. pneumoniae diphosphomevalonate decarboxylase. purified DPM-DC, PK/LDH coupled NADH fluorescence. calls only at 10 µM. 0.49% of 65,000 active. AID 556;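 active means the 320 compounds with the highest percent inhibition in the single-dose primary screen, excluding strongly autofluorescent ones, cut at about 32% in these data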;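 further: kinetic rate of NADH fluorescence loss reporting ADP formed by the decarboxylase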
Fluor 339 460: intrinsic fluorescence of library compounds, ex339/em460 – biochemical, MLSMR library, data from DPM-DC assay, artefact control, profiling panel; fluorescence fold increase at 10 µM; compound autofluorescence, ex339/em460 nm, NADH buffer; hits give high values; 1 = no-compound wells, NADH background; 5.5% of 65,000 active;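 active means at 10 µM, mean starting fluorescence two-fold or more over control wells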;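 further: signal is the first read of a kinetic run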
Abs 340nm: absorbance at 340 nm. compound absorbance at 340 nm, fold over control. fold change at 10 µM. 65,000 tested, under 10 active;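 active means at 10 µM dose, initial 340 nm absorbance at least 2 fold that of control wells; inactive means change under 2 fold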;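 further: initial absorbance extrapolated from kinetic A340 decline of NADH oxidation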
PMK inhibit: inhibitors of Streptococcus pneumoniae phosphomevalonate kinase; purified PMK, PK/LDH-coupled NADH absorbance 340 nm; inhibition, % at 10 µM; 0.49% of 65,000 active; AID 539;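 active means top-ranked compounds by inhibition in the single 10 µM screen, taking a fixed number of the strongest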;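 further: 0% = full reaction with DMSO carrier and 100% = background rate without enzyme reaction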
Active calls of the source: *; i = inactive; x = no result shown; + = active, no number. Compounds with a hit are over-represented: about 6.3% of the library has one in this group of screens.

SMILES	NADH coupling	MK inhibit	Spn DPM-DC inh	Fluor 339 460	Abs 340nm	PMK inhibit
COc1nnc(-c2ccc(N3CCCCC3)c(N)c2)c2ccccc12	9%	17	i	1.2	1.1	9
COC(=O)C1=C(C)NC2=C(C(=O)CCC2)C1c1coc2ccccc2c1=O (stereo not drawn)	8%	11	i	1.5	1.1	14
CCC(C)n1c(C)nc2c(c1=O)c1nc3ccccc3nc1n2-c1ccc2c(c1)OCCO2 (stereo not drawn)	6%	11	i	1.2	1	6
COc1ccc(-c2cc(C(F)F)n3ncc(C(=O)N4CCN5CCCC5C4)c3n2)cc1 (stereo not drawn)	9%	13	x	3.6*	1.1	5
O=C(OCC#CCSc1nnc(-c2ccccc2)o1)c1cccs1	2%	6	i	0.99	0.98	0
Cc1cccc2c(=O)oc(-c3ccc4c(c3)C(=O)N(CC3CCCO3)C4=O)nc12 (stereo not drawn)	5%	9	i	1.6	1	8
COC(=O)Sc1nnc(-c2ccc(Br)cc2)o1	20µM*	5	+	1.5	1.1	16
